# Screening data (PubChem)
# In the library only some 4.6% were active in any assay of this set; here they are far more common.
# tim10-1 inh = inhibits growth of tim10-1 mutant yeast. inhibition, % at 20 µM. S. cerevisiae tim10-1 ts strain growth, BacTiter-Glo, 24 h. 330,000 compounds, 2.2% hits. AID 463190;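 active = inhibition of at least 40%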;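 note: mutant grown at 25 °C; 0% = DMSO wells with yeast and 100% = wells holding no yeast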
# NALP3 yeast inh = inhibitors of NALP3 inflammasome in yeast | Yeast reconstituted NLRP3/ASC/caspase-1, beta-gal luminescence, 24 h | inhibition, % at 10 µM | 330,000 compounds, 0.39% hits | AID 2825;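 active = inhibition of 50% or more; inactive = inhibition below 50%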;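 note: plate controls were induced DMSO wells for no effect and uninduced yeast grown without galactose for full effect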
# SKKanGAS inh = blocks kanamycin growth of S. pyogenes SKKanGAS strain | 300,000 compounds, 1.3% hits | BacTiter-Glo, 6 h | inhibition, % at 7.5 µM;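 active = mean replicate score, as percent of positive control median, at least 50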;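 note: strain carries kanamycin resistance gene driven by streptokinase promoter and grows in 40 µg/ml kanamycin; loss of luminescence reflects streptokinase promoter inhibition or plain growth inhibition; 0% = median of DMSO wells and 100% = positive control at its reference dose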
# TIM10 inh = TIM10 yeast growth inhibition. 330,000 compounds, 1.4% hits. S. cerevisiae TIM10 strain growth, BacTiter-Glo luminescence, 24 h. inhibition, % at 10 µM. AID 463195;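 active = inhibition of 40% or more at the single tested concentration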;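 note: wild-type TIM10 isogenic control strain grown at permissive 25 °C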
# tim23-1 inh = growth inhibitors of tim23-1 mutant yeast; AID 463212; inhibition, % at 20 µM; 330,000 compounds, 1.3% hits; S. cerevisiae tim23-1 growth, BacTiter-Glo luminescence, 24 h;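 active = growth inhibition of the mutant yeast at or above 50%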;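 note: temperature-sensitive mutant grown at 25 °C; plate controls were DMSO-treated mutant yeast for no effect and medium wells lacking yeast for full effect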
# PfHsp90 yeast 2 = inhibits growth of yeast expressing Plasmodium falciparum Hsp90; inhibition, % at 9.4 µM; AID 504621; 310,000 compounds, 0.32% hits; S. cerevisiae expressing PfHsp90, BacTiter-Glo ATP, 48 h; yeast lacking PDR1 and PDR3 efflux regulators;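 active = every replicate shows inhibition above about 80%, whatever the replicate mean, limit read from the data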;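 note: 0% = DMSO neutral controls and 100% = 20 µM radicicol positive controls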
# The depositor's hits bear a star; x = no result given.
SMILES,tim10-1 inh,NALP3 yeast inh,SKKanGAS inh,TIM10 inh,tim23-1 inh,PfHsp90 yeast 2
CC(=O)OCC1=C(C(=O)O)N2C(=O)C(NC(=O)COc3ccc(F)cc3)C2SC1 (configuration not stated),-13,4,x,6,-2,6
CC(C)(C)c1ccc(CNc2ccc([N+](=O)[O-])cn2)cc1,x,x,-1,x,x,-21
O=C(/C=C/c1ccc(F)cc1)NC(=S)NNC(=O)c1cnccn1,6,28,109*,-47,24,108*
Cc1cc(CN2CCN(CC(=O)Nc3cc(C(F)(F)F)ccc3-n3cncn3)CC2)no1,11,1,x,17,18,-6
Cc1ccc(N2C(=O)C3C4C=CC(CNC(=S)N5CCN(c6cccc(C)c6)C(C)C5)(O4)C3C2=O)cc1 (configuration not stated),0,24,-9,10,8,105*
COc1ccc(NC(=O)c2cc3ccccc3o2)cc1OC,-8,20,-11,0,13,-5
c1ccc(-c2ccc3c(c2)NCCN3)cc1,-4,28,6,8,15,0
CC1=NN(c2nc(-c3ccccc3)cs2)C(=O)C1,26,6,66*,25,-39,-27
Cc1onc(-c2ccc(Cl)cc2)c1-c1ccnc(SCC(=O)Nc2cc(Cl)cc(Cl)c2)n1,1,-2,11,2,13,1
O=C(O)CN1C(=O)c2cccc3c(Br)ccc1c23,-13,7,-5,-3,-12,0
COc1ccc(C(=O)Nc2nnc(-c3ccccc3)o2)cc1OC,10,15,50*,2,5,-16
COc1cc(OC)c2ccc(=O)oc2c1C(CCN1CCN(c2ccccc2)CC1)c1ccc(N(C)C)cc1 (configuration not stated),-10,14,2,-1,5,-6
CCCc1nnc(SCC(=O)NC2CC2)n1C,-30,2,3,9,-6,18
CCCCCCCCO,-13,-4,x,1,-5,-17
COc1ccc(N2CCN(C(CNC(=O)C(=O)NCc3cccs3)c3ccco3)CC2)cc1 (configuration not stated),2,17,-2,-1,-4,14
C#CCNC(=O)C1=C[C@H](C)C[C@H](OCc2ccc(CO)cc2)O1,-1,17,0,12,6,-3
Cc1ccc2c(c1)[nH]c1c(=O)n(Cc3ccco3)cnc12,3,15,25,4,-4,-7
Oc1c(CN2CCN(c3ccccc3)CC2)cc(Br)c2cccnc12,x,x,90*,x,x,124*
CC(=O)OCC1=C(C(=O)O)N2C(=O)C(NC(=O)CCn3nc(C(F)(F)F)c(Br)c3C3CC3)C2SC1 (configuration not stated),4,10,110*,-2,13,16
O=C1NC(=Nc2ccc(Cl)cc2)SC1Cc1cc(Cl)ccc1Cl (configuration not stated),14,6,82*,11,9,4
CC(=O)c1c(O)cc(O)c(C(C)=O)c1O,20,7,91*,9,20,8
CCN1CCN(Cc2ccc(NC(=O)c3ccc(C)c(/C=C/c4cnc(Nc5cc(N6CCNCC6)nc(C)n5)cn4)c3)cc2C(F)(F)F)CC1,4,-7,61*,2,6,26
Cc1cc(O)c(C(C)C)cc1C1(c2cc(C(C)C)c(O)cc2C)OC(=O)c2ccccc21,6,16,84*,0,2,4
Nc1nc(CN2CCN(c3ccc(F)cc3)CC2)nc(N2CCCc3ccccc32)n1,38,18,84*,20,38,x
CC(=O)c1ccc(S(=O)(=O)Nc2c(C)nn(C)c2C)cc1,1,15,x,-3,-4,x
Cc1cccc(NS(=O)(=O)c2ccc(C3CCCCC3)cc2)c1,33,4,108*,25,8,30
O=C(Nc1nnc(-c2cccs2)o1)c1cc(-c2ccccc2)nc2ccccc12,28,11,92*,10,10,-77
CSc1nc(C)cc(SCC(=O)N/N=C/c2ccccc2)n1,11,3,-17,4,11,-5
CCCC1=NN(c2ccc([N+](=O)[O-])cc2)C(=O)/C1=C/N(C)C,10,12,2,7,13,4
c1ccc(Nc2nc3ccccc3[nH]2)nc1,9,5,62*,1,-47,-25
